Myc binder = binders of human c-Myc. small molecule microarray, His-c-Myc binding, anti-His fluorescence. AID 624141. 17,000 tested, 1.5% active. calls only;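 active = spot fluorescence over background with P-value below 7% in all four replicate spots, showing protein binding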;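 note: score is binary with 100 for all four spots passing and 0 otherwise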
p53 PUMA act = mutant p53 pathway reactivation | SW480 PUMA-promoter luciferase | activation, % at 9.98 µM | 28,000 tested, 1.5% active; in the data active = activation above about 52%
STAT3 SMM = binds human STAT3 on microarray. 17,000 tested, 0.2% active. Small molecule microarray, His-STAT3 binding, anti-His fluorescence. P40763. calls only;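 active = compounds whose four printed spots each show fluorescence over background unusually high for their array block, chance value under 7%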
NFkB SMM = binders of human NF-kappa-B p105; Small molecule microarray, anti-His fluorescence binding; calls only; 17,000 tested, 1.3% active;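 active = spot fluorescence over background significantly raised, with a chance value under 7% in all four replicate spots of the compound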;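 note: probe protein is his-tagged human p50 processed subunit at 1 µg/ml; raw spot fluorescence signals with no normalization applied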
Target sequence (P19838 1-433 limits assumed): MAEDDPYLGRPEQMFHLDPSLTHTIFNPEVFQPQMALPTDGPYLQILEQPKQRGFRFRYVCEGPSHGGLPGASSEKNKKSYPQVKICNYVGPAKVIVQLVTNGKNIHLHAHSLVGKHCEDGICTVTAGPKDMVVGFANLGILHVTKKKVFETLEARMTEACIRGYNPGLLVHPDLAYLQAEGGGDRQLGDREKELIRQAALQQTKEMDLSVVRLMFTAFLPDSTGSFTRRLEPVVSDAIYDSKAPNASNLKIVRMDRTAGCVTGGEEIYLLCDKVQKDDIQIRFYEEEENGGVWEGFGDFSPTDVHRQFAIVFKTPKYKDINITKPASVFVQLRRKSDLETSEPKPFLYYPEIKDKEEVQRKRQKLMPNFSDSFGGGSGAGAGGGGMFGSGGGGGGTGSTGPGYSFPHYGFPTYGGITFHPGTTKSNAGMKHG
mut p53 SMM = binds human mutant p53 on microarray; calls only; AID 624136; small molecule microarray binding, anti-GST fluorescence; 17,000 tested, 0.4% active;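 active = compounds whose four printed spots each glow above background more than chance allows, each with a p-value under 7%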
Active calls of the source: *; i = inactive; ? = inconclusive; · = no result shown; + = active, no number. Most compounds without a hit are left out; they make up all but 2.6% or so of the library.

SMILES	Myc binder	p53 PUMA act	STAT3 SMM	NFkB SMM	mut p53 SMM
C[C@@H]1CCCCO[C@H](CN(C)C(=O)Nc2ccc(C(F)(F)F)cc2)[C@@H](C)CN([C@H](C)CO)C(=O)c2cc(NS(C)(=O)=O)ccc2O1	i	-3.5	i	i	i
Cc1cc(Cl)c(S(=O)(=O)Nc2ccc(F)cc2)cc1OCC(N)=O	·	-6.3	·	·	·
O=C(c1cccs1)n1nc(-c2ccc(Cl)cc2)nc1NCc1ccco1	·	101.8*	·	·	·
C[C@]12CCC3C4(C=CC5(C=C4C(=O)c4ccc(F)c(F)c4)C[C@@H](O)CC[C@]35C)C1CC[C@@]2(O)CN1CCC(C(N)=O)CC1 (some centres not stated)	i	·	i	i	i
CCn1cc(C(C)NC(=S)Nc2cccc([N+](=O)[O-])c2)c(C)n1 (configuration not stated)	+	-2.3	i	i	i
S=C(NCC1CCCO1)Nc1cnn(Cc2ccc(Cl)cc2)c1 (configuration not stated)	+	-2.5	i	i	i
Nc1[nH]nc2nc3ccccc3nc12	i	63.6*	i	i	i
O=C(OC1C=C(CO)C2C(OC3OC(CO)C(O)C(O)C3O)OC=CC12O)c1ccc(O)cc1 (configuration not stated)	i	4.9	i	i	i
Cn1ccc2cc3c(cc21)CCN3C(=O)Nc1cccnc1	i	68.6*	i	i	i
Cc1noc(C)c1S(=O)(=O)N(C)C[C@H]1OCCCC[C@H](C)Oc2ccc(N(C)C)cc2C(=O)N([C@@H](C)CO)C[C@@H]1C	i	3.6	i	i	+
COc1ccccc1NC(=O)CSc1ccccn1	·	26.7	·	·	·
Cc1ccc2oc(-c3ccc(Cl)c(NC(=O)COc4ccc(C)c(C)c4)c3)nc2c1	·	-9.3	·	·	·
O=S(=O)(c1ccc2ccccc2c1)N1CCN(Cc2cccc(OCCO)c2)CC1	i	·	i	i	i
COc1cc(OC)cc(-c2nnc(SCC(=O)Nc3sc4c(c3C#N)CCCC4)o2)c1	·	5.8	·	·	·
CC(C)(C)C(=O)CSc1ncnc2sc3c(c12)CCCC3	·	71.0*	·	·	·
C[C@@H]1CN([C@H](C)CO)C(=O)c2cccc(NC(=O)NC3CCCCC3)c2O[C@@H]1CN(C)C(=O)Nc1cccc2ccccc12	i	-25.4	i	i	i
C[C@H](CO)N1C[C@H](C)[C@@H](CN(C)Cc2ccc(-c3ccccc3)cc2)Oc2ccc(NC(=O)Nc3cccc4ccccc34)cc2CC1=O	i	·	i	+	i
Cc1cc([N+](=O)[O-])nn1CC(=O)Nc1cc(Cl)cc(Cl)c1	·	-6.6	·	·	·
Cc1ccc2oc(-c3ccc(C)c(NC(=O)COc4ccc(Br)cc4)c3)nc2c1	·	64.5*	·	·	·
CC(C)NC(=O)Nc1ccc2c(c1)C(=O)N([C@@H](C)CO)C[C@H](C)[C@H](CN(C)Cc1ccccc1)OCCCC[C@@H](C)O2	i	5.4	i	i	i
C[C@@H]1CCCCO[C@@H](CN(C)C(=O)CCC(F)(F)F)[C@H](C)CN([C@@H](C)CO)C(=O)c2cc(NS(=O)(=O)c3ccccc3)ccc2O1	+	-12.5	i	+	i
O=C(CSc1nnnn1-c1ccccc1F)Nc1ccc(Br)cc1	i	-7.7	i	i	i
COc1ccc(CN2C(=O)C(O)(CC(=O)c3ccc(Cl)cc3)c3ccccc32)cc1OC (configuration not stated)	·	14.3	·	·	·
O=C(CSc1nnc(-c2ccccc2)o1)Nc1cccc(F)c1	·	78.0*	·	·	·
Cc1ccccc1OC(C)c1nc(-c2ccccn2)no1 (configuration not stated)	·	116.4*	·	·	·
SMILES	Myc binder	p53 PUMA act	STAT3 SMM	NFkB SMM	mut p53 SMM
CC(C)NC(=O)N(C)C[C@@H]1OCCCC[C@@H](C)Oc2ccc(NC(=O)Nc3ccc(C(F)(F)F)cc3)cc2C(=O)N([C@@H](C)CO)C[C@@H]1C	i	-41.0	i	i	i
C=CCOC(=O)[C@H]1[C@@H]2C(=O)O[C@@H](c3ccccc3)[C@@H](c3ccccc3)N2[C@@H](c2ccc(OCCOC(=O)[C@@H]3C[C@@H]4C(=O)N[C@@H](Cc5ccccc5)C(=O)N4[C@@H]3c3ccc(O)cc3)cc2)[C@]12C(=O)Nc1ccccc12	i	·	i	i	i
COc1ccc(-c2cn(CC(=O)N3CCN(C)CC3)nn2)cc1OC	i	·	i	i	i
Cc1ccc(OCC(O)CNc2ccc(Br)c(C(F)(F)F)c2)cc1C (configuration not stated)	·	-4.4	·	·	·
COc1ccc(-c2coc3cc(O[C@@H]4O[C@H](CO)[C@@H](O)[C@H](O)[C@H]4O)ccc3c2=O)cc1	i	11.3	i	i	i
CCc1ccc(OCC(=O)Nc2cc(OC)ccc2OC)c(Br)c1	·	58.0*	·	·	·
C=CCOC(=O)[C@H]1[C@@H]2C(=O)O[C@@H](c3ccccc3)[C@@H](c3ccccc3)N2[C@@H](c2ccc(OCCOC(=O)[C@@H]3C[C@@H]4C(=O)N5CCC[C@H]5C(=O)N4[C@@H]3c3cccc(OCCO)c3)cc2)[C@]12C(=O)Nc1ccccc12	i	·	i	i	i
COc1ccc(C(=O)Nc2sc3c(c2C(=O)Nc2cccc(OC)c2)CCC3)cc1	·	70.8*	·	·	·
COc1ccc(S(=O)(=O)N(C)C[C@H]2Oc3ccc(NC(=O)Nc4c(C)noc4C)cc3CC(=O)N([C@H](C)CO)C[C@H]2C)cc1	i	·	i	i	i
CC(=O)n1nc(-c2ccc(Cl)cc2)nc1NCc1ccco1	i	148.4*	i	i	i
COc1ccccc1NC(=O)CSc1nnc(-c2ccc(Cl)cc2)o1	i	89.1*	i	i	i
Cc1occc1-c1nnc2sc(-c3ccc(-c4ccccc4[N+](=O)[O-])o3)nn12	i	?	i	i	+
COc1ccc(OCC(=O)Nc2ccc3oc(-c4cccc(Br)c4)nc3c2)cc1	·	43.3	·	·	·
CCc1ccccc1NC(=O)CCC(=O)O	·	5.0	·	·	·
COc1ccc(OCC(=O)Nc2cccc(-c3cnc4ccccc4n3)c2)cc1	·	91.6*	·	·	·
C[C@H](CO)N1C[C@H](C)[C@@H](CN(C)C(=O)Nc2ccc3c(c2)OCO3)Oc2c(NC(=O)C3CCOCC3)cccc2C1=O	i	6.0	i	i	i
O=C(CC1CCOCC1)Nc1ccc(I)cc1	·	62.6*	·	·	·
C[C@@H]1CN([C@@H](C)CO)C(=O)c2cc(NC(=O)Nc3ccc(C(F)(F)F)cc3)ccc2O[C@@H](C)CCCCO[C@@H]1CN(C)CC1CCCCC1	i	·	i	+	i
Cc1cc(S(=O)(=O)NCC(=O)O)ccc1F	+	-5.1	i	i	i
CCOC(=O)c1sc(N2C(=O)C(=O)C(C(=O)c3ccc(OC)c(C)c3)C2c2ccco2)nc1C (configuration not stated)	·	1.4	·	·	·
COCCNc1ncnc2c1cnn2-c1cccc(C)c1	i	101.5*	i	i	i
COc1ccc([Si](C)(C)[C@H]2[C@H](CCO)O[C@@]3(C(=O)N(Cc4ccccc4)c4ccc(NC(=O)[C@H](C)O)cc43)[C@@H]2C)cc1	i	·	i	+	+
Cc1ccc2nc(-c3cccc(Br)c3)cc(C(=O)NCc3cccnc3)c2c1	·	57.5*	·	·	·

Source: PubChem
